# Laboratory results from PubChem BioAssay AID686979 (National Center for Advancing Translational Sciences (NCATS), 2013).
# Screen size: about 420,000 compounds; about 50,000 (12%) were called active. About 26% were inconclusive and are not listed. This is one part of a sample in which actives are shown more often than they occur. Values without a mark were called inactive. Calls come from the whole dose curve; as a rule, active = well fitted inhibition curve with a large enough effect; inconclusive = small, poorly fitted or top-dose-only effect; inactive = flat fitted curve, though single readings scatter.
# Assay: qHTS for Inhibitors of human tyrosyl-DNA phosphodiesterase 1 (TDP1): qHTS in cells in presence of CPT; note: nearly all actives have a fitted effect of over 55% in size
# Conditions: chicken DT40 Tdp1-/-;hTDP1 cells + 20 nM CPT, ATP luminescence, 48 h; series mostly up to 46.2 µM; activity change, negative = growth inhibition: at the top concentration
# How it was run: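 Chicken DT40 Tdp1-/- cells complemented with human TDP1, 400 cells/well, exposed to compounds plus 20 nM camptothecin for at least 48 h at 37 C; viability read as ATP content by CellTiter-Glo luminescence.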
# % is set by controls: 0 for no effect and ±100 for the full control effect; potency is the fitted concentration of half-maximal effect.
Structure (SMILES),"activity change, negative = growth inhibition",Potency
Cc1cccc(-n2nc3c(c2NC(=O)c2cc4ccccc4o2)CS(=O)(=O)C3)c1,-3.89%,
Cc1c(NC(=O)C(C)OC(=O)c2ccccc2O)c(=O)n(-c2ccccc2)n1C (configuration not stated),-25%,
COc1cc(=O)n2c(c1C(=O)NC(C)c1ccco1)CCN(C(=O)c1cn3ccc(C)cc3n1)CC2 (configuration not stated),3.27%,
COc1cc(OC)cc(C(=O)OCC(=O)Nc2ccc(F)cc2F)c1,10.6%,
CC[C@@H](C)[C@@H](C(=O)N1CCN(C(=O)OC(C)(C)C)CC1)n1cc(CCC(=O)O)nn1,-1.7%,
Cc1ccc(N2C(=O)C(NC(=O)c3c(F)cccc3F)(C(F)(F)F)C3=C2CC(C)(C)CC3=O)cc1 (configuration not stated),20.2%,
Cc1ccsc1CN(C(=O)c1oc2ccc(Br)cc2c1C)C1CCS(=O)(=O)C1 (configuration not stated),,9.2 µM (active)
CCC(=O)Nc1c(C(=O)N2CCN(c3ccc(F)cc3)CC2)oc2ccccc12,,13 µM (active)
CCOC(=O)C1=CN(Cc2ccc(Br)cc2)S(=O)(=O)NC1C (configuration not stated),-10.2%,
CCCn1c(N)c(N(CCOC)C(=O)C2CCCC2)c(=O)[nH]c1=O,-2%,
CCn1c(=O)cc(O)c2ccccc21,2.66%,
Cc1nc(Nc2ccccc2C)c2cnn(C)c2n1,10.9%,
COc1cccc(NC(=O)C2(C)CCN2Cc2ccccc2Cl)c1 (configuration not stated),,25.9 µM (active)
O=C(COC(=O)C1CC2CCCC(C1)C2=O)NC(=O)c1ccccc1 (configuration not stated),-16.9%,
COc1ccc(-c2nc3cnccn3c2NC(C)(C)CC(C)(C)C)cc1O,,20.6 µM (active)
Brc1ccccc1C1Nc2cccc3cccc(c23)N1,,inactive
COc1cc2c(cc1OC)C(C)N(S(=O)(=O)c1cnc(Cl)c(Cl)c1)CC2 (configuration not stated),-112%,
Cc1nccn1-c1ccc(NC(=O)[C@H]2O[C@@H](n3ccc(=O)[nH]c3=O)[C@H](O)[C@@H]2O)cc1,-11.3%,
COc1ccccc1OCC(=O)O/N=C(\N)c1ccccn1,-15.9%,
COCCC(=O)N1CCC(Oc2ccc(C(=O)NCc3ccon3)cc2)CC1,4.81%,
O=S(=O)(c1cccc(-c2nnc3n2CCCCC3)c1)N1CCOCC1,-17.9%,
O=C(CN1CCN(C(=O)c2ccco2)CC1)Nc1ccc2c(c1)OCO2,9.66%,
COCCN(C(=O)COC(=O)Cc1cccc(OC)c1)c1c(N)n(Cc2ccccc2)c(=O)[nH]c1=O,0.869%,
COC(=O)[C@]12CCCCC=C1N(Cc1ccc3c(c1)OCO3)C(=O)[C@H](CC(=O)N1CCOCC1)C2,8.29%,
c1ccc(C2c3[nH]c4ccccc4c3CCN2Cc2cccn2-c2cccnc2)nc1 (configuration not stated),-17.5%,
O=S(=O)(NCc1ccccc1Br)c1ccccc1Br,-15.5%,

Structure (SMILES),"activity change, negative = growth inhibition",Potency
CCc1nn(CC(=O)Nc2cc(C)cc(C)c2)c(=O)c2cc3sccc3n12,,4.11 µM (active)
COCCn1c(SCC(=O)Nc2ccccc2F)nc2c(c1=O)SCC2,-16.1%,
CCOC(=O)N1CCN(c2c(NCCCN3CCCC(C)C3)c(=O)c2=O)CC1 (configuration not stated),-0.394%,
COc1ccc(S(=O)(=O)N2CCN(C(=O)NC3CCCCC3)CC2)cc1,2.96%,
Cc1ccccc1NC(=O)C(C)OC(=O)CCC(=O)N(CC(C)C)c1c(N)n(CC(C)C)c(=O)[nH]c1=O (configuration not stated),3.98%,
COC(=O)C[C@@H]1C=C[C@@H](NS(=O)(=O)c2cccc(OC)c2)[C@@H](CO)O1,3.28%,
Cc1ccc(/C(N)=N/OC(=O)COc2ccc(Cl)c(C)c2)cc1,-12.5%,
CCCCOC(=O)Cn1c(=O)n(CC(=O)OCCCC)c2cc(C)ccc21,-31.3%,
O=C(CN1Cc2ccccc2OC(c2ccccc2)C1)N1CCCCC1c1cccnc1 (configuration not stated),-0.761% [at 9.04 µM],
CCNC(=O)c1cc2n(n1)CCCN(Cc1ccc(C)cc1)C2=O,-16.7%,
CC(=O)Nc1ccc(NC(=O)COC(=O)C2CCC(C(C)(C)C)CC2)cc1 (configuration not stated),-21.5%,
CCOC(=O)c1sc(NC(=O)CSc2n[nH]c(CC)n2)nc1C,-18%,
CN(C)Cc1c(O)ccc2occ(C(O)c3ccccc3)c12 (configuration not stated),0.876%,
CCC1=NN(C(=O)Cc2ccc([N+](=O)[O-])cc2)C(O)(c2ccc(Br)cc2)C1 (configuration not stated),1.79%,
c1ccc(C2=Nc3cccc4cccc(c34)N2)cc1,,7.31 µM (active)
Cc1oc(-c2ccccc2F)nc1CN1CCC(C(=O)NCCc2ccc(Cl)cc2)CC1,,13 µM (active)
O=[N+]([O-])c1ccc(N2CCN(S(=O)(=O)c3ccccc3)CC2)cc1N1CCc2ccccc2C1,7.97%,
CC1=NN(C(N)=S)C(=O)C1N=Nc1cc(Cl)ccc1Cl (configuration not stated),-94.3%,
COc1ccc(/C(C)=N\NC(=O)c2ccc(-c3ccccc3)cc2)c(F)c1,1.06%,
C/C=C/C(=O)OCC(=O)Nc1ccc(F)cc1Cl,-15.8%,
COCC(=O)N1CCCC(C(=O)c2ccc(C(F)(F)F)cc2)C1 (configuration not stated),-21.2%,
NS(=O)(=O)c1ccc(NC(=O)COC(=O)c2cc3ccccc3oc2=O)cc1,,inactive
CCCCNC(=O)C1CCCNC1=O (configuration not stated),-27.3%,
CC1CCN(C(=S)c2cccc(O)c2)CC1,-12%,
NC(=S)N/N=C/c1coc2cc(Cl)ccc2c1=O,-8.57%,
O=C(CCn1nnnc1CN1CCOCC1)N1CCC(c2ccccc2Cl)C1 (configuration not stated),-12.6%,

Structure (SMILES),"activity change, negative = growth inhibition",Potency
Cc1nc(N)nc(Cl)c1CCC1OCCO1,18.7%,
CCNC(=S)N1CCN(S(=O)(=O)c2ccc(Cl)s2)CC1,-23.7%,
COC(=O)[C@]12CCCCC=C1N(Cc1ccccc1)C(=O)[C@H](CC(=O)NCc1ccc(C)o1)C2,-20%,
O=C(Nc1cc(-c2nc3ccccc3o2)ccc1Cl)c1cc([N+](=O)[O-])ccc1N1CCOCC1,-23.5%,
COc1cc(C(=O)NCC(c2ccc(Cl)cc2)N2CCOCC2)cc(OC)c1OC (configuration not stated),,16.4 µM (active)
O=C1CCCCC1C(=O)c1ccccc1 (configuration not stated),10.3%,
Cc1cc2nc(-c3ccc(NC(=O)c4cc5ccccc5o4)cc3)oc2cc1C,-6.85%,
O=C1CC2(CCN(C(=O)COc3ccc(F)cc3)CC2)Oc2ccccc21,-22.1%,
O=c1o[nH]c(-c2ccccc2)c1N=Nc1c(F)cccc1Cl,-4.76%,
S=C(c1ccccc1)N1CCCC1,11.6%,
CC(C)CCNC(=O)CCNS(=O)(=O)c1ccc(Cl)cc1,-2.47%,
CCOC(=O)c1c(S(=O)(=O)NCC(=O)Nc2ccc(Cl)c(C(F)(F)F)c2)c(C)n(C)c1C,,18.4 µM (active)
COc1ccc(N(Cc2ccccc2)S(=O)(=O)c2cccc(C(=O)O)c2)cc1,-6.42%,
NNC(=O)c1nnn(-c2nonc2N)c1CN1CCCC1,-7.28%,
CCOC(=O)N1CCN(C(=O)c2ccc(S(=O)(=O)c3ccc(C)cc3)c(NC(C)=O)c2)CC1,0.336%,
O=C(CC1SC(N2CCCC2)=NC1=O)Nc1ccc(C(=O)NCCc2ccc(F)cc2)cc1 (configuration not stated),-11.2%,
CCCc1ccc(C(=O)[C@@H]2[C@@H](C(C)=O)N3c4ccc(F)cc4C=C[C@@H]3[C@@]23C(=O)Nc2ccccc23)cc1,,23.1 µM (active)
FC(F)(F)c1cccc(Nc2ncnc3ccccc23)c1,,11.6 µM (active)
Cc1cc(C)cc(-c2nnc(SCC(=O)NC3CC3)o2)c1,-10.3%,
Cc1ccc(C)c(N2CCN(C(=O)CN3C(=O)COc4ccc(S(=O)(=O)N5CCCCCC5)cc43)CC2)c1,,16.4 µM (active)
O=S(=O)(c1ccc(F)cc1)N1CC=C(c2ccccc2)CC1,-1.63%,
O=C(Nc1cc(S(=O)(=O)N2CCOCC2)ccc1Cl)c1cc(=O)c2ccccc2o1,,11.6 µM (active)
Nc1ccn(C2CC(O)C(CO)O2)c(=O)n1 (configuration not stated),-0.714%,
CCOc1ccc(C(=O)c2cn(Cc3ccc(F)cc3)c3ccc(F)cc3c2=O)cc1,,18.4 µM (active)
COc1ccc(-n2nnnc2SCC(=O)Nc2ccccc2)cc1,-14.1%,
COc1ccccc1-n1cnc2cc(C(=O)NCC3CCCO3)ccc21 (configuration not stated),-18%,

Structure (SMILES),"activity change, negative = growth inhibition",Potency
COc1ccc2oc(=O)c(-c3cn4c(n3)sc3cc(OC)ccc34)cc2c1,-1.91%,
O=C(CSc1ccccc1F)NC1CCS(=O)(=O)C1 (configuration not stated),-0.0027%,
COc1ccc(S(=O)(=O)NCC(c2ccc(C)cc2)N2CCN(C)CC2)cc1OC (configuration not stated),-12.4%,
NC(=O)C1(Nc2ccccc2Cl)CCCC1,1.03%,
CCOC(=O)C(=Cc1ccccc1)C(=O)c1ccccc1,,18.4 µM (active)
CN(C)C(=O)[C@@H]1C[C@@H](Sc2nc3ccccc3[nH]2)CN1Cc1ccc(Cl)cc1,0.0416% [at 9.04 µM],
C=CCn1c(C23CC4CC(CC(C4)C2)C3)n[nH]c1=S,-28.3%,
Cc1nn(Cc2ccccc2)c(C)c1C(=O)N1CCN(CC(=O)Nc2ccccc2Cl)CC1,,16.4 µM (active)
CC(=O)c1ccc(N2C(=NC(=O)C(C)C)SC3CS(=O)(=O)CC32)cc1 (configuration not stated),-10.8%,
CC(C)C(c1nnnn1C1CCCCC1)N1CCN(C(=O)c2ccco2)CC1 (configuration not stated),0.0691%,
O=c1c2c3c(sc2n(CCN2CCCC2)c(=O)n1Cc1ccccc1)CCCCC3,,13 µM (active)
COc1cc(C(=O)Nc2ccc(OCc3cc(=O)n4ccc(C)cc4n3)cc2)cc(OC)c1OC,-7.29%,
COc1cccc(C(=O)NCCSc2ccc(Br)cc2)c1,11%,
CC1(C)C=C2[C@H]3CC[C@@H]4[C@@]5(C)CCC(=O)C(C)(C)[C@@H]5CC[C@@]4(C)[C@]3(C)CC[C@@]2(C(=O)O)CC1,,5.17 µM (active)
COc1ccc(CCNC(=O)c2c3c(nc4ccccc24)C(=O)N(C2CCCCC2)C3)cc1OC,,20.6 µM (active)
CCC1SC(CC)C(=O)N(CC(=O)NC2CCCCC2)C1=O (configuration not stated),8.38%,
CCCn1nc(C(=O)NNC(=O)CCOc2ccccc2OCC)c2ccccc2c1=O,1.4%,
CN(C)S(=O)(=O)c1cccc(NC(=O)COC(=O)C2(c3ccccc3F)CCCC2)c1,,18.4 µM (active)
CCCNC(=O)CCc1c(C)nc2c(c(C)nn2-c2ccccc2)c1C,-9.57%,
C[C@@H]1CN([C@@H](C)CO)C(=O)c2cc(Br)cnc2O[C@@H]1CN(C)C(=O)C1CCCCC1,-6.47%,
Cc1ccccc1CNC(=O)C(=O)NCC(c1cccs1)S(=O)(=O)c1cccs1 (configuration not stated),,13 µM (active)
O=C(NCCCN1CCCC1=O)C(=O)NCC1OCCN1S(=O)(=O)c1ccc(Br)cc1 (configuration not stated),,18.4 µM (active)
Cc1ccccc1NC(=O)Cn1c(=O)n(Cc2ccco2)c(=O)c2ccc(C(=O)NC3CCCC3)cc21,-7.3%,
CCCCn1c(SCC(=O)NCCc2ccc(OC)c(OC)c2)nc2c1c(=O)n(C)c(=O)n2C,1.15%,
